# In PubChem BioAssay (EPA / NIEHS):
# Inconclusive results are not listed. Calls of active or inactive are those of the source. How the source made its calls, unless noted: active means hit-call score of the fitted dose curve at least 0.9, where 1 is the maximum; inactive means score below 0.9.
# Experiments:
# [1] = TOX21_p53_BLA_p2_viability: Viability Assessment in the Tox21 HCT-116 p53 Agonism Beta-lactamase Assay, Phase 2 (AID 2283591; active means hit-call score of the fitted dose curve at least 0.9, where 1 is the maximum;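 further: compound exposure lasted 16 h at 37 °C; actives lower the ATP signal meaning cytotoxicity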)
# How it was run: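 Cytotoxicity readout: CellTiter-Glo ATP luminescence, 30 min at room temperature, after the beta-lactamase read. Cells were HCT116 exposed 16 h at 37C to compounds pin-transferred at 217-fold dilution from DMSO stocks.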
# [2] = TOX21_p53_BLA_p3_viability: Viability Assessment in the Tox21 HCT-116 p53 Agonism Beta-lactamase Assay, Phase 3 (AID 2283593; active means hit-call score of the fitted dose curve at least 0.9, where 1 is the maximum;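 further: cells exposed to compound for 16 h before reading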)
# How it was run: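 Cellular ATP was quantified by CellTiter-Glo luminescence, read after 30 min at room temperature. Beforehand, HCT116 cells (4000/well) received compound 5 h post-seeding, 217-fold diluted from DMSO, then incubated 16 h at 37C.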
# [3] = TOX21_p53_BLA_p4_viability: Viability Assessment in the Tox21 HCT-116 p53 Agonism Beta-lactamase Assay, Phase 4 (AID 2283597; active means hit-call score of the fitted dose curve at least 0.9, where 1 is the maximum;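 further: hits lower the luminescence signal meaning cytotoxicity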)
# How it was run: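 Viability is taken as cellular ATP: after 16 h compound exposure of HCT116 cells and a 2 h room-temperature CCF4-AM substrate step, CellTiter-Glo reagent is added and luminescence is measured 30 min later.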
# [4] = molecular target: Cellular tumor antigen p53 (Homo sapiens) (UniProt P04637); test: TOX21_p53_BLA_p5_ratio: Tox21 HCT-116 p53 Agonism Beta-lactamase Assay, Ratio, Phase 5 (AID 2283599; active means hit-call score of the fitted dose curve at least 0.9, where 1 is the maximum)
# How it was run: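 Beta-lactamase reporter ratio (blue 460 nm over green 530 nm, 405 nm excitation) after 2 h CCF4-AM loading, in HCT-116 cells exposed 16 h at 37 C to compounds pinned at 217-fold dilution. Increases relative to DMSO baseline scored.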
# [5] = CCTE_Shafer_MEA_dev_firing_rate_mean: CCTE's Neural Network Formation Assay for Mean Firing Rate, Shafer Lab (AID 2284031)
# How it was run: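 Steps: seed rat cortical cells (1.5 x 10^5/well) with laminin on PEI-coated MEA; dose day 0; record DIV 5/7/9/12, full media and compound exchange after DIV 5 and 9 recordings; compute well-mean firing rate AUC.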
# [6] = CCTE_Shafer_MEA_dev_per_burst_spike_percent: CCTE's Neural Network Formation Assay for Percent of Spikes in a Burst, Shafer Lab (AID 2284032)
# How it was run: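 Value is trapezoidal AUC over recordings on days 5, 7, 9 and 12 of the well-mean fraction of spikes falling in single-electrode bursts; rat cortical cultures exposed continuously from plating, treatment renewed DIV 5 and 9, fitted downward against DMSO.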
# [7] = CCTE_Shafer_MEA_dev_active_electrodes_number: CCTE's Neural Network Formation Assay for Number of Active Electrodes, Shafer Lab (AID 2284040; active means hit-call score of the fitted dose curve at least 0.9, where 1 is the maximum)
# How it was run: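 Counts electrodes per well firing at least 5 spikes/min, recorded on days 5, 7, 9 and 12 in rat cortical cultures dosed continuously from plating (treatment refreshed DIV 5, 9). Value is the area under the curve over recordings, fitted downward relative to DMSO.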
# [8] = CCTE_Shafer_MEA_dev_burst_rate: CCTE's Neural Network Formation Assay for Burst Rate, Shafer Lab (AID 2284042)
# How it was run: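 Developmental network assay measuring how 12-day exposure of rat cortical neuron cultures alters bursting on extracellular MEA recordings. Values are AUC of well-mean burst rate across four recording days, relative to DMSO vehicle.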
# [9] = CCTE_Shafer_MEA_dev_bursting_electrodes_number: CCTE's Neural Network Formation Assay for Number of Bursting Electrodes, Shafer Lab (AID 2284043; active means hit-call score of the fitted dose curve at least 0.9, where 1 is the maximum)
# How it was run: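 Number of electrodes reaching ≥1 burst every 2 min was recorded at DIV 5, 7, 9 and 12 and collapsed as trapezoidal area under the curve. Cultures were rat cortical neurons on MEA plates, dosed continuously from plating with medium and treatment refreshed on DIV 5 and 9.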
# [10] = CCTE_Shafer_MEA_dev_per_burst_interspike_interval: CCTE's Neural Network Formation Assay for Burst Interspike Interval, Shafer Lab (AID 2284044)
# How it was run: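 Developmental network-formation MEA in primary rat cortical cultures with exposure spanning days 0–12. Within-burst ISI is averaged per well and integrated across recording days by area under the curve, with DMSO as negative control baseline.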
# [11] = CCTE_Shafer_MEA_dev_interburst_interval_mean: CCTE's Neural Network Formation Assay for Mean Interburst Interval, Shafer Lab (AID 2284046);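 further: well-mean interburst interval of bursting electrodes as AUC over four recording days; curve fitted for decrease in interburst interval relative to DMSO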
# How it was run: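 Network formation assay in primary rat cortical cultures, exposed from DIV 0 to 12. Mean interburst interval per well, integrated as AUC over four recordings.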
# [12] = CCTE_Shafer_MEA_dev_network_spike_number: CCTE's Neural Network Formation Assay for Number of Network Spikes, Shafer Lab (AID 2284048);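 further: synchronized bursts across electrodes counted on days 5 7 9 12 and integrated as AUC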
# How it was run: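 Number of network spikes (coordinated firing across electrodes) recorded on days 5, 7, 9 and 12 and summarised as area under the curve. Rat cortical cultures on MEA, continuous compound exposure with full medium/treatment exchange at DIV 5 and 9.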
# [13] = CCTE_Shafer_MEA_dev_network_spike_peak: CCTE's Neural Network Formation Assay for Mean Number of Electrodes in Network Spike, Shafer Lab (AID 2284049)
# How it was run: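 Rat cortical primary culture, 1.5 x 10^5 cells/well, 48-well MEA (16 electrodes/well). Dosing day 0 through DIV 12, full media/compound exchange DIV 5, 9. AxIS adaptive spike detection; AUC over days 5/7/9/12; loss-of-signal vs DMSO.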
# [14] = CCTE_Shafer_MEA_dev_spike_duration_mean: CCTE's Neural Network Formation Assay for Mean Spike Duration, Shafer Lab (AID 2284051);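 further: mean network spike duration pooled as area under curve over DIV 5 to 12 recordings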
# How it was run: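 With DMSO as baseline, loss of mean network spike duration was scored from extracellular recordings of rat cortical neurons on MEA plates. Exposure spanned plating to DIV 12; the four recording days were collapsed into one AUC value.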
# [15] = CCTE_Shafer_MEA_dev_network_spike_duration_std: CCTE's Neural Network Formation Assay for Standard Deviation of Network Spike Duration, Shafer Lab (AID 2284052);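 further: area under curve of spike duration SD across recording days 5 to 12; hits are decreases in network spike duration SD versus DMSO vehicle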
# How it was run: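 Developing networks of rat cortical neurons were exposed over twelve days in vitro on 48-well MEA plates. Trapezoidal AUC of recordings (DIV 5–12) was analysed for signal loss relative to DMSO vehicle.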
# [16] = CCTE_Shafer_MEA_dev_per_network_spike_spike_number_mean: CCTE's Neural Network Formation Assay for Mean Number of Spikes in a Network Spike, Shafer Lab (AID 2284053)
# How it was run: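 First, rat cortical cells (1.5 x 10^5/well) were seeded onto MEA wells; second, dosing began at plating and was refreshed on DIV 5 and 9; finally, network-spike spike counts across DIV 5–12 were summarized as AUC.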
# [17] = CCTE_Shafer_MEA_dev_LDH: CCTE's Lactate Dehydrogenase Assay for Cytotoxicity in the Neural Network Formation Assay, Shafer Lab (AID 2284068; active means hit-call score of the fitted dose curve at least 0.9, where 1 is the maximum;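 further: exposure for twelve days from plating with re-dosing on DIV 5 and 9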)
# How it was run: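 Developing rat cortical networks on MEA plates are exposed to compound for 12 days from plating. LDH activity is measured spectrophotometrically, with DMSO as baseline.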
# [18] = CCTE_Shafer_MEA_dev_AB: CCTE's Alamar Blue Assay for Cytotoxicity in the Neural Network Formation Assay, Shafer Lab (AID 2284083; active means hit-call score of the fitted dose curve at least 0.9, where 1 is the maximum;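 further: resazurin reduction fluorescence as viability of cultured neurons; twelve days of exposure from plating with re-dosing on DIV 5 and 9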)
# How it was run: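 Cytotoxicity companion to the developmental MEA: primary rat cortical neurons, 12-day exposure starting day 0, compound refreshed DIV 5 and 9; resazurin fluorescence, fitted against DMSO vehicle.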
# [19] = CCTE_Shafer_MEA_dev_mutual_information_norm: CCTE's Neural Network Formation Assay for Mutual Information Normalization, Shafer Lab (AID 2284091)
# How it was run: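 Shared information across electrodes, tracked on days 5, 7, 9 and 12 of network development and collapsed as trapezoidal area under the curve. Rat cortical cultures were treated continuously from plating, with treatment renewed at feeds on DIV 5 and 9; DMSO baseline, negative-direction fit.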
# [20] = CCTE_Shafer_MEA_dev_correlation_coefficient_mean: CCTE's Neural Network Formation Assay for Mean Correlation Coefficient, Shafer Lab (AID 2284093)
# How it was run: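 Extracellular firing from rat cortical networks on 48-well MEAs, DMSO-referenced, negative fitting direction. Compound present from plating to DIV12; mean pairwise correlation per well integrated over DIV5–12 recordings by trapezoidal AUC.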
# [21] = CCTE_Mundy_HCI_Cortical_Synap_Neur_Matur_NeuriteSpotCountPerNeuriteLength: CCTE's Synaptogenesis and Neurite Maturation Assay in rat cortical cells for Neurite Spot Count per Neurite Length, Mundy Lab (AID 2284210)
# How it was run: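 Synaptophysin spots per unit neurite length, measured by automated imaging of MAP2/synaptophysin/Hoechst-stained neurons. Cultures from rat cortex received chemical at DIV 7 with media change through DIV 12; glial growth arrested by AraC at DIV 5; DMSO baseline.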
# [22] = CCTE_Mundy_HCI_Cortical_NOG_NeuriteLength: CCTE's Neurite Outgrowth Assay in rat cortical cells for Neurite Length, Mundy Lab (AID 2284213)
# How it was run: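 First, rat primary cortical cells were plated and, 2 h later, given test chemical as a 1/10 dilution. Finally, βIII-tubulin immunostaining enabled automated imaging of neurite length.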
# [23] = CCTE_Mundy_HCI_Cortical_Synap_Neur_Matur_NeuriteLength: CCTE's Synaptogenesis and Neurite Maturation Assay in rat cortical cells for Neurite Length, Mundy Lab (AID 2284214)
# How it was run: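 Cultures of rat primary cortical cells received chemical at DIV 7 and were fixed at DIV 12, after glial arrest with AraC at DIV 5. Neurite length was measured by automated imaging of MAP2 immunofluorescence.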
# [24] = CCTE_Mundy_HCI_Cortical_Synap_Neur_Matur_NeuriteSpotCountPerNeuron: CCTE's Synaptogenesis and Neurite Maturation Assay in rat cortical cells for Neurite Spot Count per Neuron Count, Mundy Lab (AID 2284215)
# How it was run: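 Synapse density is scored as synaptophysin spots along neurites per neuron in fixed rat cortical neurons, measured at DIV 12 after chemical dosing at DIV 7. DMSO is the negative control and activity baseline.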
# [25] = CCTE_Mundy_HCI_Cortical_Synap_Neur_Matur_SynapseCount: CCTE's Synaptogenesis and Neurite Maturation Assay in rat cortical cells for Synapse Count, Mundy Lab (AID 2284218)
# How it was run: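 Cells were plated, allowed 2 hr to attach, treated with AraC at DIV 5, then exposed to chemicals from DIV 7 until DIV 12. After fixation and MAP2/synaptophysin immunolabelling, synapses per neuron were quantified by automated imaging against DMSO.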
# [26] = CCTE_Mundy_HCI_hN2_NOG_NeuriteCount: CCTE's Neurite Outgrowth Assay in human hN2 cells for Neurite Count, Mundy Lab (AID 2284219; active means hit-call score of the fitted dose curve at least 0.9, where 1 is the maximum)
# How it was run: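 In this morphology assay, hNP1-derived neurons received test chemical 2 h post-plating and were fixed two days later in warm paraformaldehyde/sucrose containing Hoechst 33342. Neurites, labelled by rabbit anti-βIII-tubulin (1:800) and Alexa Fluor-488 (1:500), were counted automatically.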
# [27] = CCTE_Mundy_HCI_hN2_NOG_NeuriteLength: CCTE's Neurite Outgrowth Assay in human hN2 cells for Neurite Length, Mundy Lab (AID 2284220; active means hit-call score of the fitted dose curve at least 0.9, where 1 is the maximum)
# How it was run: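 Plate hNP1-derived neurons, then add chemical 2 h later as a 1/10 dilution. Stain with anti-βIII-tubulin then Alexa Fluor-488 secondary, and image automatically to measure neurite length.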
# [28] = CCTE_Mundy_HCI_hN2_NOG_NeuronCount: CCTE's Neurite Outgrowth Assay in human hN2 cells for Neuron Count, Mundy Lab (AID 2284221; active means hit-call score of the fitted dose curve at least 0.9, where 1 is the maximum)
# How it was run: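 Read-out is the number of betaIII-tubulin-positive neurons imaged by automated high-content analysis, with DMSO as negative control.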
# [29] = CCTE_Mundy_HCI_Cortical_Synap_Neur_Matur_CellBodySpotCount: CCTE's Synaptogenesis and Neurite Maturation Assay in rat cortical cells for Cell Body Spot Count, Mundy Lab (AID 2284223)
# How it was run: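 Synapse number at neuronal cell bodies was quantified as synaptophysin puncta per neuron in rat cortical cultures exposed from DIV 7 to DIV 12. Values were normalised to DMSO.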
# [30] = CCTE_Mundy_HCI_Cortical_NOG_NeuronCount: CCTE's Neurite Outgrowth Assay in rat cortical cells for Neuron Count, Mundy Lab (AID 2284236; active means hit-call score of the fitted dose curve at least 0.9, where 1 is the maximum;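 further: neurons counted by imaging betaIII-tubulin and Hoechst stained cortical cells; cells exposed to compound for about 48 hours before fixation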)
# How it was run: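 Read-out: neuron number by high-content imaging of betaIII-tubulin (Alexa Fluor-488) and Hoechst-labelled rat primary cortical cells.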
# [31] = CCTE_Mundy_HCI_hNP1_Casp3_7: CCTE's Caspase-Glo 3/7 Assay in human neuroprogenitor cells for Apoptosis, Mundy Lab (AID 2284240)
# How it was run: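 Apoptosis is scored by activated caspase-3/7 luminescence in WA09-derived neural progenitor cells, measured 26.5 h after chemical dosing. Values represent gain of signal relative to DMSO vehicle.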
# [32] = CCTE_Mundy_HCI_Cortical_Synap_Neur_Matur_NeuronCount: CCTE's Synaptogenesis and Neurite Maturation Assay in rat cortical cells for Neuron Count, Mundy Lab (AID 2284242; active means hit-call score of the fitted dose curve at least 0.9, where 1 is the maximum)
# How it was run: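 Cortical cells from rat are plated, treated with AraC at DIV 5, and exposed to test chemicals with a media change at DIV 7. At DIV 12 they are fixed and immunostained (MAP2, synaptophysin), and imaged neuron counts are compared against DMSO controls.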
# Sequence of Cellular tumor antigen p53 (Homo sapiens) (P04637 whole entry, looked up): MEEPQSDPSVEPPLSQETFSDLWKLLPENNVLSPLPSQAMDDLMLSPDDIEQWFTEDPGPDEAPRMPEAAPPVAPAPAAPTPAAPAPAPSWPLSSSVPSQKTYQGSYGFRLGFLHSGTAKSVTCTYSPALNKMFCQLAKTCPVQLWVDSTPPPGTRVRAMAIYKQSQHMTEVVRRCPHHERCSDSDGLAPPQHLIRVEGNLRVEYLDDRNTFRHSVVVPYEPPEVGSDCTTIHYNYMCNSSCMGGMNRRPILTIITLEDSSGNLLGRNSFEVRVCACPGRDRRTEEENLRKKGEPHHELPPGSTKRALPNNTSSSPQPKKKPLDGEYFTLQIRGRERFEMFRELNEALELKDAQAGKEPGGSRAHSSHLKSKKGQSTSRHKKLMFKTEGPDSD
structure (smiles),measurement,setting,value
CN[C@]1(c2ccccc2Cl)CCCCC1=O,outcome,[1],inactive
same,outcome,[2],inactive
same,outcome,[3],inactive
same,outcome,[4],inactive
same,outcome,[5],inactive
same,outcome,[6],inactive
same,outcome,[7],inactive
same,outcome,[8],inactive
same,outcome,[9],inactive
same,outcome,[10],inactive
same,outcome,[11],inactive
same,outcome,[12],inactive
same,outcome,[13],inactive
same,outcome,[14],inactive
same,outcome,[15],inactive
same,outcome,[16],inactive
same,AC50,[17],9.27 µM (active)
same,outcome,[18],inactive
same,outcome,[19],inactive
same,outcome,[20],inactive
same,outcome,[21],inactive
same,outcome,[22],inactive
same,outcome,[23],inactive
same,outcome,[24],inactive
same,outcome,[25],inactive
same,outcome,[26],inactive
same,outcome,[27],inactive
same,outcome,[28],inactive
same,outcome,[29],inactive
same,outcome,[30],inactive
same,outcome,[31],inactive
same,outcome,[32],inactive
